Screening results: PubChem BioAssay, National Center for Advancing Translational Sciences (NCATS)
G9a inh = inhibitors of human histone lysine methyltransferase G9a | Q96KQ7 | G9a H3K9 monomethylation, AlphaScreen, 2 h | Potency, µM (titrated, usually from 102 µM), without a hit: at the top dose activity, negative = inhibition, most hits filed as inhibitors | 350,000 compounds, 8.8% hits | AID 504332; also: % is scaled to controls: 0 for no effect and ±100 for the full control effect; nearly all actives have a fitted effect of over 75% in size
Target sequence (Q96KQ7 913-1193 limits assumed): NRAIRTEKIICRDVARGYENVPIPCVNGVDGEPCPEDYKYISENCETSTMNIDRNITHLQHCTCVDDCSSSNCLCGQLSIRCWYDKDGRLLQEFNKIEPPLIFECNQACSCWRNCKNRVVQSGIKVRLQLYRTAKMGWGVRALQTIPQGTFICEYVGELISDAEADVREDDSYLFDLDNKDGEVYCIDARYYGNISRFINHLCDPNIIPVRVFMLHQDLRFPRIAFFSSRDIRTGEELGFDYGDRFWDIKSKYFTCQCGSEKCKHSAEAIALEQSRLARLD
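Quantitative HTS format: methyltransferase activity on a biotin-tagged H3K9 peptide is measured by AlphaScreen, using a rabbit anti-monomethyl-H3K9 antibody with streptavidin donor and anti-IgG acceptor beads. Final levels are 20 nM enzyme, 500 nM peptide, 20 uM SAM; 2 h RT.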
BAZ2B block = inhibitors of human BAZ2B bromodomain. AID 504333. AlphaScreen BAZ2B-H3K14Ac peptide displacement. 360,000 compounds, 4.4% hits. Q9UIF8. Potency, µM (top dose mostly 114 µM), for the others: top-dose activity change, negative = inhibition, actives largely listed as inhibitors; also: % is scaled to controls: 0 for no effect and ±100 for the full control effect; nearly all actives have a fitted effect of over 60% in size
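Compounds, titrated to a top concentration of 110 uM, were incubated 30 min at room temperature with preformed BAZ2B/acetyl-K14 H3 peptide complex (50 nM each). Proximity signal was measured by AlphaScreen after 20 min with beads.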
JMJD2A Tudor inh = blocks the human JMJD2A Tudor domain | O75164 | AlphaScreen JMJD2A-Tudor / H3K4me3 peptide binding | Potency, µM (doses to about 114 µM), for inactives: top-dose activity change, negative = inhibition, hits mostly inhibitors | 390,000 compounds, 4.4% hits; also: % is scaled to controls: 0 for no effect and ±100 for the full control effect; nearly all actives have a fitted effect of over 50% in size
Sfp inh = Sfp phosphopantetheinyl transferase inhibition | Biochemical Sfp PPTase activity, qHTS | Q9F4F7 | 310,000 compounds, 3.5% hits | Potency, µM, inactives show largest response in the series, negative = inhibition, hits mostly inhibitors;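 also: the enzyme is Sfp with the accession as filed and its product quenches rhodamine fluorescence; 0% = enzyme reaction without inhibitor and -100% = no enzyme wells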
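Reaction rates are the 30-min fluorescence difference (ex 525, em 598 nm) in wells containing 15 nM Sfp, 5 uM rhodamine-CoA and 12.5 uM BHQ-2-YbbR at pH 7.6 with 10 mM MgCl2.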
HP1b binding inh = blocks HP1-beta chromodomain binding to methylated histone tails; P83916; AlphaScreen HP1-beta / biotin-H3K9me3 peptide binding; Potency, µM (series often up to 114 µM), inactives show at the top dose activity change, negative = inhibition, actives largely listed as inhibitors; 390,000 compounds, 0.56% hits; also: nearly all actives have a fitted effect of over 70% in size
Target sequence (P83916 whole entry, looked up): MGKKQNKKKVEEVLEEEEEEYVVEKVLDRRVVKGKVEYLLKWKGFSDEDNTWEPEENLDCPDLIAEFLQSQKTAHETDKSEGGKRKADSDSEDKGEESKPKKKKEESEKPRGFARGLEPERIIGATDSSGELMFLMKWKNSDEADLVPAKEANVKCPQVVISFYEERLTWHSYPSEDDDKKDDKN
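AlphaScreen: HP1-beta (50 nM) preformed 30 min with biotin-H3(1-18)K9me3 peptide (50 nM) in PBS pH 7.4, 0.01% Tween-20. Compound added for 30 min at RT, then streptavidin donor/nickel chelate acceptor beads (10 ug/mL) for 30 min.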
PLK1 PBD block = inhibitors of human PLK1 polo-box domain binding | P53350 | Plk1 PBD binding of FITC phosphopeptide, fluorescence polarization | Potency, µM, without a hit: max response, negative = inhibition, most hits filed as inhibitors | 360,000 compounds, 2.8% hits | AID 720504; also: series mostly up to about 57 µM; % is scaled to controls: 0 for no effect and ±100 for the full control effect; nearly all actives have a fitted effect of over 65% in size
* hit, by the source's call; ? = inconclusive; · = not tested or not shown; [ ] = another dose, or the depositor's remark. A selection: hits, their analogues and other compounds. The true share with any hit is near 12%. Calls follow the shape of the dose curve; as a rule, active = well fitted curve in the direction sought with a large enough effect; inconclusive = small, poorly fitted or top-dose-only effect, or another doubt; inactive = no such curve, though single readings can be large; an effect the other way counts as inactive or inconclusive. Potency is read from the fitted curve at half-maximal effect.

SMILES | G9a inh | BAZ2B block | JMJD2A Tudor inh | Sfp inh | HP1b binding inh | PLK1 PBD block
O=S(=O)(c1cccc(-c2n[nH]c(=S)n2Cc2ccccc2)c1)N1CCOCC1 | · | -16% | 20µM* | -26% | 21% | -10%
COc1ccc(N2CCN(CCNS(=O)(=O)c3ccc(C)cc3)CC2)cc1 | 50µM* | -16% | -32% | 18% | -29% | -17%
COc1cccc(/C=N/NC(=O)C(=O)N2CCCC2)c1OC | ? | 8% | 2% | 17% | 9% | -6%
CC(=O)C1=C(C)NC(=O)NC1c1ccc(OC2CCCC2)cc1 (stereo not drawn) | 5%[12.7 µM] | 7% | -8% | -9% | 23% | 6%
CCOc1cc(/C=C2/NC(=O)N(Cc3ccccc3F)C2=O)ccc1O | -1%[59 µM] | 8% | -2% | 1% | 21% | 1%
CCOc1ccc(Cl)cc1-c1cc(C(=O)NCCc2ccncc2)[nH]n1 | · | · | · | · | · | 4%
CCOC(=O)c1sc(N)nc1C(C)C | ? | 9% | -5% | 45µM* | ? | ?
COC(=O)C1=C(C)N(C)C(C)=C(C(=O)OC)C1c1ccccc1C | -6% | -2% | -3% | -7% | 23% | -1%
NC(CS)C(=O)O (stereo not drawn) | 16µM* | · | · | 18µM* | · | ·
Cc1c(Cl)cccc1NC(=O)NN1CCN(C)CC1 | 4% | 0% | -13% | 11% | 12% | -6%
O=c1cc(CO)oc(C(Nc2ccccn2)c2ccc(F)cc2)c1O (stereo not drawn) | -120%[12.7 µM] | -27% | 40µM* | 10µM* | ? | 15µM*
CN(C)S(=O)(=O)Nc1cccc(-c2cn3c(n2)SCC3)c1 | 3% | -34% | -24% | 12% | -2%[57 µM] | ?
CS(=O)(=O)c1nc(-c2ccccc2)cc(C(F)(F)F)n1 | ? | -2% | -11% | -7% | 42% | 24µM*
Cc1ccc(-c2nc3ccccc3nc2-c2ccccc2)cc1 | · | 10% | 82% | -19% | 114% | -12%
CC1=C(C(=O)Nc2ccccc2)C2(CCCCC2)C(C#N)=C(S)N1 | 7.9µM* | -32% | -34% | 32µM* | 2% | ?
COCCNc1nnc(SCC(=O)Nc2sc3c(c2C(=O)c2ccccc2)CCCC3)s1 | 45µM* | ? | ? | ? | ? | -18%
O=C(N/N=C/c1ccc(N2CCCCC2)o1)c1ccccc1[N+](=O)[O-] | 11µM* | -9% | ? | ? | -10% | -26%
CC(C)CCN(C(=S)Nc1cccc(C(F)(F)F)c1)C(C)c1ccccn1 (stereo not drawn) | 2%[12.7 µM] | 4% | 11% | -7% | 80% | -13%
COc1ccc(S(=O)(=O)Nc2cccc(S(=O)(=O)N(C)C)c2)cc1[N+](=O)[O-] | · | · | -22% | · | 19% | -2%
CN(C)S(=O)(=O)c1ccc2c(c1)nnn2CCNC(=O)Nc1ccc(Cl)cc1 | 8%[12.7 µM] | -11% | 7% | · | 21% | ·
CCC(C(=O)Nc1cc(OC)ccc1OC)n1nc(-c2ccccc2)c2c(c1=O)CCCC2 (stereo not drawn) | ? | ? | ? | · | 3% | ·
COc1ccc(NC(=O)CSc2nnc(NC(=O)c3ccccc3C(=O)O)s2)cc1 | ? | -3% | 50µM* | 28% | -6% | 17µM*
COc1cc(C(C2C(=O)CC(C)(C)CC2=O)C2C(=O)CC(C)(C)CC2=O)ccc1O | 38%[0.501 µM] | -12% | 5% | 56µM* | 50% | ?
CCOC(=O)C1CCN(c2nc3ccccc3n2CC(=O)c2ccccc2)CC1 | 27% | -13% | -8% | 0% | 15% | 7%
